Of roughly 8,800 targets only a part is listed; those with a hit were picked by preference. About 0.5% of all pairs of compound and target were hits. Unmarked numbers belong to inactive results.
compound: CC1=CC=C(C=C1)SC2=C3C=C(SC3=CN=C2)C(=O)N; experiment: log2 fold change, soluble protein after heating vs DMSO (PISA); higher = thermal stabilisation; K562 lysate, 10 uM; active = over 0.2 and 3.5 SD of the protein, either way, in both replicates (recomputed)
Summary of the method: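 K562 pellets were dounce-homogenised in PBS pH 7.4 containing 1 mM MgCl2, and the crude extract, at 1 mg/mL protein, was exposed to 10 μM compound for 30 min. Aliquots were heated for 3 min across 48°C-58°C, pooled, brought to 0.5% NP-40 at 4°C and spun at 21,000xg for 90 min, with the supernatant taken as soluble protein. TMTpro 16plex LC-MS/MS with equalised channel sums quantified that protein. Values are log-two fold changes in thermal stability relative to solvent controls, taken from duplicates.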

UniProt Q9H892, sequence (Q9H892 whole entry, looked up): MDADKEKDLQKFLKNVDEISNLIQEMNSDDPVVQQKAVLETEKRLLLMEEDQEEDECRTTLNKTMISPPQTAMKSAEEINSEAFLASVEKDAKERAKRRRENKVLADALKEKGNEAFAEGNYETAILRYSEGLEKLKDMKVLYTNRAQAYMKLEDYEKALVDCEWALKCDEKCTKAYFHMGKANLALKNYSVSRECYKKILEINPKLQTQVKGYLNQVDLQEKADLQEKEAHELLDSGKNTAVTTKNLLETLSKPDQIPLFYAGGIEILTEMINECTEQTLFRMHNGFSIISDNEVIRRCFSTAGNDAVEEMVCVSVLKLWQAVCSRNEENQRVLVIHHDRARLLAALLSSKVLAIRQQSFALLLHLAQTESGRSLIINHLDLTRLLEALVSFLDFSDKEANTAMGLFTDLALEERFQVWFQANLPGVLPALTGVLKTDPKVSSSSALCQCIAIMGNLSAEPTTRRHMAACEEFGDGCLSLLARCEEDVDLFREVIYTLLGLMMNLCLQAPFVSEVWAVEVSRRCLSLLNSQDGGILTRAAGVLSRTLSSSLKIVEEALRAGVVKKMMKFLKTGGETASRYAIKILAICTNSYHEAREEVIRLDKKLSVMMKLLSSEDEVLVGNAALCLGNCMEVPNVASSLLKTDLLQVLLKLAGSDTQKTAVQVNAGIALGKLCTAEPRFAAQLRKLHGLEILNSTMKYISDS
UniProt Q01085, sequence (Q01085 whole entry, looked up): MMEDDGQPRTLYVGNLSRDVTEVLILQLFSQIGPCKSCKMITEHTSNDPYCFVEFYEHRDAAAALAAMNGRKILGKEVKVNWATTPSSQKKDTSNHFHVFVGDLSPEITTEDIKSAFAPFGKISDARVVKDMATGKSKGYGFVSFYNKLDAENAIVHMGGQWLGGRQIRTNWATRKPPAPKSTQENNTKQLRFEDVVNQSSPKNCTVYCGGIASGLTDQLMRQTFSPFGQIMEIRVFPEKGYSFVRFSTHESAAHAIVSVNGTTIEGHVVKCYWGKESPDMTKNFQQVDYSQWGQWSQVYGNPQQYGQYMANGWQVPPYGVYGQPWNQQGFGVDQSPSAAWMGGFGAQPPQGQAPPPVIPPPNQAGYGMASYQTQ
UniProt Q12815, sequence (Q12815 whole entry, looked up): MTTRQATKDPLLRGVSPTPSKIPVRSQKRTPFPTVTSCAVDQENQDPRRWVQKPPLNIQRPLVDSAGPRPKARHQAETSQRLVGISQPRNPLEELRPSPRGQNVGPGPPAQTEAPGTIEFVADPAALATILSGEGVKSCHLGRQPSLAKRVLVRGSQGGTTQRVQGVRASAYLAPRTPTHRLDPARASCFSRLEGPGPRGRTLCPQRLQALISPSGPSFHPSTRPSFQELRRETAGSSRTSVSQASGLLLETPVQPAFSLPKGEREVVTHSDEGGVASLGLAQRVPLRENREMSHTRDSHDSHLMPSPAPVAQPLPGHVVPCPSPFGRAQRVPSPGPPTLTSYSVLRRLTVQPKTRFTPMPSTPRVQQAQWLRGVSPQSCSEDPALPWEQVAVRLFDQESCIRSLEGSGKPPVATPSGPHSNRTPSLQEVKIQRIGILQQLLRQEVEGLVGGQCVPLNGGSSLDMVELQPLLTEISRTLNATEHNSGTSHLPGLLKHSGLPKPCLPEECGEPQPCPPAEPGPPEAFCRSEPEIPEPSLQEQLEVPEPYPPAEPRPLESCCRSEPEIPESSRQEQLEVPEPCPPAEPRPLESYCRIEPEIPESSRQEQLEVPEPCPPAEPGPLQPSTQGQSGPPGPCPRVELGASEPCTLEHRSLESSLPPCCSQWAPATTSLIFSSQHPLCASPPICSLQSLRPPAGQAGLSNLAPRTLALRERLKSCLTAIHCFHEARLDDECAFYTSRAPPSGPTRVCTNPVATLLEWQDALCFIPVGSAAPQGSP
UniProt Q9H497, sequence (Q9H497 whole entry, looked up): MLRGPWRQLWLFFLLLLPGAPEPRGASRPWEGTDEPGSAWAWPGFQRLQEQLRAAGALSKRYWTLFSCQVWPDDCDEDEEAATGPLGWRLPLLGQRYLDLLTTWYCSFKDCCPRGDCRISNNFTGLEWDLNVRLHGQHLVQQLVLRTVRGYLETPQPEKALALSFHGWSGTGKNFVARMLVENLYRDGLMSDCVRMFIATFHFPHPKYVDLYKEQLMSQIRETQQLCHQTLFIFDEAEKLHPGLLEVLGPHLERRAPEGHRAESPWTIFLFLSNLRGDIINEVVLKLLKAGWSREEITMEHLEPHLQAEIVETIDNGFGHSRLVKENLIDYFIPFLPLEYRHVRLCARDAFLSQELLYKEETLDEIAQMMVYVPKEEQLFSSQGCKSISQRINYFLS
UniProt Q9NUY8, sequence (Q9NUY8 whole entry, looked up): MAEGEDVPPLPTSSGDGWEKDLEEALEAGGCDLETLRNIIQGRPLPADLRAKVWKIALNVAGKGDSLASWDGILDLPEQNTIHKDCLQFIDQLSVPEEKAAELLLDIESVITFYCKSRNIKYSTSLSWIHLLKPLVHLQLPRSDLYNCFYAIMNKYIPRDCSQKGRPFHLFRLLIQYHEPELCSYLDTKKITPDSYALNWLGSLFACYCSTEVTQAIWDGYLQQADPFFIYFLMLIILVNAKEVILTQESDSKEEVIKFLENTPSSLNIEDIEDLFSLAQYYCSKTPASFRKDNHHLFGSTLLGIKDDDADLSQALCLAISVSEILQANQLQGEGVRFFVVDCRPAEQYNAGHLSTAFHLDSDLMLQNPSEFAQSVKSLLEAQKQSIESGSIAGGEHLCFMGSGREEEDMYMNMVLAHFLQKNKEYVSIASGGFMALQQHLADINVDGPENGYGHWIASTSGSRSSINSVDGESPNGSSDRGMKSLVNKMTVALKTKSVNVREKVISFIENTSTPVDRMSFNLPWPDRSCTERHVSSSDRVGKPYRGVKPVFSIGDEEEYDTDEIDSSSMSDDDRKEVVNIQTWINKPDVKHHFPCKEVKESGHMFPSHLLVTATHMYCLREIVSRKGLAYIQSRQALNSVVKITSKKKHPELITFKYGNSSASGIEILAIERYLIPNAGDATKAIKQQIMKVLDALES
UniProt Q8IZ69, sequence (Q8IZ69 whole entry, looked up): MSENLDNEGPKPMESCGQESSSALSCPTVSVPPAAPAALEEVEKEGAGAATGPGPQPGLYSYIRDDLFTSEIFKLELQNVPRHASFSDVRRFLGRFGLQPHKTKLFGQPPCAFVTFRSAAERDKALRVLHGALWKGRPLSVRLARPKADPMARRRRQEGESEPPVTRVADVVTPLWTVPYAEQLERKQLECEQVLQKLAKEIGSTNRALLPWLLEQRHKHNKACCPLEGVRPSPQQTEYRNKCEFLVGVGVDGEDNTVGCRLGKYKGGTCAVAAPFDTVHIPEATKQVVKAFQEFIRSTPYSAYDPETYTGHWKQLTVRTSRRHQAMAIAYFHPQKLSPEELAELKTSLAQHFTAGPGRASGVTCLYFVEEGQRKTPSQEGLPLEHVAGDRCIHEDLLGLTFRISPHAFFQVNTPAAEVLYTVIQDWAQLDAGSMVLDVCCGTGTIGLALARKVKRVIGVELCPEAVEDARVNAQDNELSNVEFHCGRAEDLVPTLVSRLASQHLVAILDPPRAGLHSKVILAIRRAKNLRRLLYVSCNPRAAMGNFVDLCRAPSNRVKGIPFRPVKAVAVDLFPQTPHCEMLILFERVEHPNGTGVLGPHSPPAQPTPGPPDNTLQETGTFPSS
UniProt Q53H54, sequence (Q53H54 whole entry, looked up): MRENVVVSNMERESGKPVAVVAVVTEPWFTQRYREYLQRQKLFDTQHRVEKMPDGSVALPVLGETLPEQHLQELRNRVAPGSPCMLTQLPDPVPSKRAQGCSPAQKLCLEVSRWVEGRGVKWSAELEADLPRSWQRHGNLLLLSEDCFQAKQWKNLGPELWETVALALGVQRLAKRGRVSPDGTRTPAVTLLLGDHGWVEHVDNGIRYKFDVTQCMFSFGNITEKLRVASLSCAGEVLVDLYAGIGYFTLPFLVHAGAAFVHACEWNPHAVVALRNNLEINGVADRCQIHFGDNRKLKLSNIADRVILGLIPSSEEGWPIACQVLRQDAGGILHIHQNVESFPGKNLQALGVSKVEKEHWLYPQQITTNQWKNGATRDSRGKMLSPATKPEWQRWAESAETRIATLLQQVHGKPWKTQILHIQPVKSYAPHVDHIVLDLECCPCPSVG
UniProt P67936, sequence (P67936 whole entry, looked up): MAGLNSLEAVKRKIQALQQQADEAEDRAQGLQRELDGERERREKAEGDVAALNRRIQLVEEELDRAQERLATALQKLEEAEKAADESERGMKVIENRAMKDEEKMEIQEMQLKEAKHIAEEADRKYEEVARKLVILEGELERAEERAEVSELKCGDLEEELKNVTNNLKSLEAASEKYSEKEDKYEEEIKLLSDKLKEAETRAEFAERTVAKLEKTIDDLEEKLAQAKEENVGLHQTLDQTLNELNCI
UniProt Q9P0S9, sequence (Q9P0S9 whole entry, looked up): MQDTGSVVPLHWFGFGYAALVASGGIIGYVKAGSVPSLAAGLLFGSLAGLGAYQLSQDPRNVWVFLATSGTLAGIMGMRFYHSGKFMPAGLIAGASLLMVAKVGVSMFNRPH
UniProt P06753, sequence (P06753 whole entry, looked up): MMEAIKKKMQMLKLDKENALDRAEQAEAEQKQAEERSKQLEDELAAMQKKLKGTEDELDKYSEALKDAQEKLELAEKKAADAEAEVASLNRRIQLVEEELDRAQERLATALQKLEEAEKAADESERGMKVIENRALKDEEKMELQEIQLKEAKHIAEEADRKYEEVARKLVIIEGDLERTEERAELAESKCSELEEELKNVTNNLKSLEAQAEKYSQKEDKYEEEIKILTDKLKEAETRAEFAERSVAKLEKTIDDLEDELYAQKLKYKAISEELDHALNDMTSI
UniProt Q96S44, sequence (Q96S44 whole entry, looked up): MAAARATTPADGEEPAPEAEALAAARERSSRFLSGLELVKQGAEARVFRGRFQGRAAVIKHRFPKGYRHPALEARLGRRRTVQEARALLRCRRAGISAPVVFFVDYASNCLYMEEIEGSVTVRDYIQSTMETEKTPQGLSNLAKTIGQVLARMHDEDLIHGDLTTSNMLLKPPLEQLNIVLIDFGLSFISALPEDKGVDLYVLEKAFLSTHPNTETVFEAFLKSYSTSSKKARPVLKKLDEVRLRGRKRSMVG

| Target | log2 fold change |
| --- | --- |
| TOR3A (UniProt Q9H497) | 0.365 (active) |
| TRAF2 isoform 2 (UniProt Q12933) | -0.006 |
| TBRG4 (UniProt Q969Z0) | -0.023 |
| TBL3 (UniProt Q12788) | 0.008 |
| UBE3B (UniProt Q7Z3V4) | 0.023 |
| TRA2A (UniProt Q13595) | -0.007 |
| TJP1 isoform 2 (UniProt Q07157) | -0.014 |
| TPM4 isoform 2 (UniProt P67936) | 0 |
| TUBGCP3 (UniProt Q96CW5) | 0.028 |
| TGOLN2 isoform 7 (UniProt O43493) | -0.013 |
| TSPAN13 (UniProt O95857) | -0.043 |
| TIMELESS (UniProt Q9UNS1) | -0.027 |
| TRMT2A (UniProt Q8IZ69) | 0.008 |
| TTC12 isoform 2 (UniProt Q9H892) | -0.003 |
| TMPO (UniProt P42167) | -0.064 |
| TBK1 (UniProt Q9UHD2) | -0.013 |
| TGFBRAP1 (UniProt Q8WUH2) | -0.012 |
| TMEM14C (UniProt Q9P0S9) | 0.152 |
| TMEM164 (UniProt Q5U3C3) | -0.061 |
| TPM3 (UniProt P06753) | -0.007 |

| Target | log2 fold change |
| --- | --- |
| TTI2 (UniProt Q6NXR4) | -0.017 |
| TBC1D23 (UniProt Q9NUY8) | -0.012 |
| TRIM25 (UniProt Q14258) | 0.006 |
| UBE2D1 (UniProt P51668) | -0.007 |
| TPP2 (UniProt Q5VZU9) | 0.061 |
| TRMT12 (UniProt Q53H54) | -0.031 |
| TCAF2 (UniProt A6NFQ2) | 0.063 |
| TRIM56 (UniProt Q9BRZ2) | 0.033 |
| TTC27 (UniProt Q6P3X3) | 0.042 |
| UBR5 (UniProt O95071) | 0.018 |
| TROAP (UniProt Q12815) | -0.25 |
| TUBGCP2 isoform 4 (UniProt Q9BSJ2) | -0.017 |
| TTC5 (UniProt Q8N0Z6) | -0.001 |
| TRIM33 (UniProt H0Y612) | -0.012 |
| TP53RK (UniProt Q96S44) | -0.071 |
| TFCP2 (UniProt Q12800) | 0.026 |
| TIAL1 isoform 2 (UniProt Q01085) | -0.012 |
| TRIM65 (UniProt Q6PJ69) | -0.063 |
| TTF2 (UniProt Q9UNY4) | -0.115 |
| TRAPPC9 isoform 2 (UniProt Q96Q05) | -0.001 |

Source: the supplement of paper PMC10849652
